Laboratory results from paper PMC13494018.
Unmarked numbers belong to inactive results. No rule for the calls is given here.

These binders were tested against CD276, Q5ZPR3.
Chain of CD276, Q5ZPR3 (Q5ZPR3 whole entry): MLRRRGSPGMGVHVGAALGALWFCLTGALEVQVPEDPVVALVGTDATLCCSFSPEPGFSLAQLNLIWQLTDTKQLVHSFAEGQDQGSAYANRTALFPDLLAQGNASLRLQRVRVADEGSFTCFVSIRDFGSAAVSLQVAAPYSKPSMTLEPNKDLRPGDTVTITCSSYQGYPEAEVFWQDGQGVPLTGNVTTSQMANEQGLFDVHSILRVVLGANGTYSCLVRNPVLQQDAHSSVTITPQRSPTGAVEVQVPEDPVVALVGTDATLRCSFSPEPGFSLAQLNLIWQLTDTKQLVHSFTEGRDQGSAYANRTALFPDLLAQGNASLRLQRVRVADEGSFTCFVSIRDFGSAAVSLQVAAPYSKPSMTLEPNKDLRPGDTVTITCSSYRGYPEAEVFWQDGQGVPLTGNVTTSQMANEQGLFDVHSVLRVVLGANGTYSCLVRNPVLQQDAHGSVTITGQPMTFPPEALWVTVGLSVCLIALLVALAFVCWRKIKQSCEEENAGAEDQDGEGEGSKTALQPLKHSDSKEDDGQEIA

| Binder | binding in a display sort |
| --- | --- |
| design_611_394c5ea9-a0d3-47c4-9d48-89ba6a28fdd0_2429_dldesign_0_cycle1_af2pred (protein) GPERAELLRNAARQAEEAIRKGDESPDGVLYYTAAALIVANAIGDPELRAKAQAAAALSPEEARKVAEELRELALERARELA | not found |
| design_612_bdadb936-3f14-48ad-830f-718e38d81c30_198_dldesign_0_cycle1_af2pred (protein) DAAVAQGQKLRDAALAALAAATTLAQFNAAAQQGLAALAQITALIVAHPEAGPQLQKLAAEVLAAIEAARARALAA | not found |
| design_611_394c5ea9-a0d3-47c4-9d48-89ba6a28fdd0_1683_dldesign_0_cycle1_af2pred (protein) DEAEELVRLVEEARALAIDPATRGQGVTLFLLVGIRSGPAVRAAAVEAARAAREAAALPPEERARRLEELAARVIAAIRAEA | not found |
| design_612_bdadb936-3f14-48ad-830f-718e38d81c30_331_dldesign_0_cycle1_af2pred (protein) GKKAQAIALIDEATALLIAAQAADAETGAKLTAEAVKLLSEAIELAAELNGRAAGLIGRLLALGAAGTISPERLKELAAAAKAEIEAA | not found |
| design_612_bdadb936-3f14-48ad-830f-718e38d81c30_608_dldesign_0_cycle1_af2pred (protein) AALVAQAAADLEAIGARYPALKPAADRALTLTPGLRLLAANTARNALPGSEEEIVEALRRMVEALEAEQARLDAA | not found |
| design_611_394c5ea9-a0d3-47c4-9d48-89ba6a28fdd0_2077_dldesign_0_cycle1_af2pred (protein) ASEELLKEAVTLNMRLAVEFPEVAKYARAAAHYLMAGDAEKAVESAEKMLEEAKKAGPEAAALAEKALKATKAAAADQAAER | not found |
| design_612_bdadb936-3f14-48ad-830f-718e38d81c30_642_dldesign_0_cycle1_af2pred (protein) MREEARALLERAREALARARALAEAGGDGGEAVSLMVEALEAASRALRLARELGDEELAEEAERLLAEIRRATAAITQAVIDRA | not found |
| design_611_394c5ea9-a0d3-47c4-9d48-89ba6a28fdd0_2254_dldesign_0_cycle1_af2pred (protein) GKEEAQKLVEEAREAAKKAKEYTAKALAEDLEAEGAKSWAALNEALAKASQAAQLDPELGSAAIAEVVETAKEIKEKLDAAKAA | not found |
| design_611_394c5ea9-a0d3-47c4-9d48-89ba6a28fdd0_2091_dldesign_0_cycle1_af2pred (protein) RAALEEALAKARELAEKVGEEDPEVAKEVLELIDKAAATSPATGLYYLLQALELMSRYAKESGSEVAREAAEALRAAVAIWSRLAIA | not found |
| design_612_bdadb936-3f14-48ad-830f-718e38d81c30_1230_dldesign_0_cycle1_af2pred (protein) AAAAAVATAAADAMYKQAKKQAEEAFKAAKENPEEGKKLAESALKNFELAATLYAQAGDEAKAKAVLEEGKEKYEEIMKKIKEAE | not found |
| design_612_bdadb936-3f14-48ad-830f-718e38d81c30_715_dldesign_0_cycle1_af2pred (protein) IEQLAALARASYRAVRVAAENLAAGRLTPEQLKAAAQLAEGTEKLAKETAAAYNADPATKEKAAEFEELARFAKEVRDAARAAL | not found |
| design_612_bdadb936-3f14-48ad-830f-718e38d81c30_247_dldesign_0_cycle1_af2pred (protein) GALGRSVARDTARAFLADPEKGKEMADIAAGVGATDAAAGRAALEELLRLAKEHPEVAEQLEAAAKKVAAAIKQAEAAAA | not found |
| design_612_bdadb936-3f14-48ad-830f-718e38d81c30_271_dldesign_0_cycle1_af2pred (protein) AARAEALAAEGEALIEQALSDATLSEEERKALLNQAAHKFVAAAGALVADRGPAAQAEITALLSKAVEAKALAEA | not found |
| design_611_394c5ea9-a0d3-47c4-9d48-89ba6a28fdd0_2413_dldesign_0_cycle1_af2pred (protein) TAEQVEKLKERAIERLKKAAELDKEAAEELLKLYEEMKKVSENLGEAALLAAKAAAIAKNPEARALASQALADLSQAAILAAA | not found |
| design_612_bdadb936-3f14-48ad-830f-718e38d81c30_557_dldesign_0_cycle1_af2pred (protein) MDQAVADRTAEALAKHAKRLLEEGLKLAKEGDLEEAKKKVEAAKQVAEVLKNLGSPKAAELGEKMLEEAKKALEEIKKR | not found |
| design_611_394c5ea9-a0d3-47c4-9d48-89ba6a28fdd0_1764_dldesign_0_cycle1_af2pred (protein) MLAEEARKYAEKGAEGEDSEEWFAKAAELYAQALLTSEEEARATFEALREVAERYPEKAEKVYAAISRGVQLAAQQAL | not found |
| design_611_394c5ea9-a0d3-47c4-9d48-89ba6a28fdd0_2334_dldesign_0_cycle1_af2pred (protein) MTPAEAQLQAGEVFLRAAEQALKAGNYESAIKLAELAIEAAKQAKKLAKAAGDEATAKKAEEVEKKAKEVLKKAKE | not found |
| design_612_bdadb936-3f14-48ad-830f-718e38d81c30_88_dldesign_0_cycle1_af2pred (protein) AAAAAAGEAALARLETEGAAAAAAAAADPAAAGEEIERVLALQAEVARAHPSVAAEAAAIARRYNAAIARAVVAA | not found |
| design_612_bdadb936-3f14-48ad-830f-718e38d81c30_773_dldesign_0_cycle1_af2pred (protein) SAAAEAQQRLNELLGRLTAATEAGAAVDPALASALAGKAFTELSKAHQYLLAGDVDAAQAELDKAEKLVKELEAAAAAAAAAAA | not found |

| Binder | binding in a display sort |
| --- | --- |
| design_611_394c5ea9-a0d3-47c4-9d48-89ba6a28fdd0_2213_dldesign_0_cycle1_af2pred (protein) GQELLAQAQKELKEGKALMKEGKYKEALAKFTQAANLAAKAAAAYADQPIAKQANAVLAEAVENMAKAQALID | not found |
| design_611_394c5ea9-a0d3-47c4-9d48-89ba6a28fdd0_1995_dldesign_0_cycle1_af2pred (protein) AELAKQIAKKVMETAIKIAEEETPEAGIEAGKRAAMTAVALGDLETAEETIERVVEIARKKDPEAAERAREELEAAYARALAAVAAS | not found |
| design_611_394c5ea9-a0d3-47c4-9d48-89ba6a28fdd0_1531_dldesign_0_cycle1_af2pred (protein) AQAQVEAMARNAAAGMRALARADGHPDVGEEMAALVLADPVEGARRAVELARERLSPEVAAAVAEIARIQIETA | not found |
| design_611_394c5ea9-a0d3-47c4-9d48-89ba6a28fdd0_1682_dldesign_0_cycle1_af2pred (protein) SAALEELREKGKAEANALISASMKAAAAGLAGDAATAAAAAATIEANAKEAKEKAKEYPEAKEYYEKAAKVNTQLAEGAKLL | not found |
| design_612_bdadb936-3f14-48ad-830f-718e38d81c30_1207_dldesign_0_cycle1_af2pred (protein) GAELLAKKAQELYKKAEELAKKAPESVEAAKKAQEYAQQSIATVAELFEKFPEAPQELKASLARIAAQAAKYYLDAQKLIKAA | not found |
| design_612_bdadb936-3f14-48ad-830f-718e38d81c30_501_dldesign_0_cycle1_af2pred (protein) DLLAKQKELSEKYERVAEIGEEARKLVGEEAAELSLKALTYYTKAMAAYAAGEATAAEAEKYEKKGEEYEKKLKELKEKELKK | not found |
| design_612_bdadb936-3f14-48ad-830f-718e38d81c30_973_dldesign_0_cycle1_af2pred (protein) GAATALAILKANLAAQVKAAAAGVGAKAAAETAKVLADSAAGIAKADPAVAAEAEKLAAEAKAASKEFAAKAEAAAAA | not found |
| design_611_394c5ea9-a0d3-47c4-9d48-89ba6a28fdd0_2343_dldesign_0_cycle1_af2pred (protein) AQALADQQLIATVKAALKNAEELYKKDKKAGAKAFAAAAEVAKLAIEGSSAAAKPELKALEKKAKENEKKAKEDA | not found |
| design_611_394c5ea9-a0d3-47c4-9d48-89ba6a28fdd0_1623_dldesign_0_cycle1_af2pred (protein) SAEVLAAAEKLVEIGELARKAAEAFPELAEKAAEAANLAALGLAKLASGATAAEGKKAMEKAEELAKELKKAL | not found |
| design_612_bdadb936-3f14-48ad-830f-718e38d81c30_1324_dldesign_0_cycle1_af2pred (protein) AFAAAIAALTAAAAATTPALATQLNAVKTAVTNTAKNAQAAPPEVKAATAAKWAEIAQGAVDAALAAAAA | not found |
| design_611_394c5ea9-a0d3-47c4-9d48-89ba6a28fdd0_1469_dldesign_0_cycle1_af2pred (protein) GKERAVEIMRRGLTEVAKEALKVSPEVAGVVQTALAKAIGAAAESMEKALEVLKKGAEEAEKLDPEIGKKVREVLKKVEEAYKE | not found |
| design_611_394c5ea9-a0d3-47c4-9d48-89ba6a28fdd0_1787_dldesign_0_cycle1_af2pred (protein) AAAAIAAATTGMNIAKKNANTLLAQAEATGNAGLADAAKVAADIVKANAKAAAKLADADTGAALVKDAEDFAKATNAKIAAVKAKA | not found |
| design_612_bdadb936-3f14-48ad-830f-718e38d81c30_262_dldesign_0_cycle1_af2pred (protein) AKERVKELAKEIEKLAKEAPPEVAKHLKKAAEALKKGVEEGPGAMAEAVVTLAEAAAEAYKLDPEVGERLRRIAAEVARLAIEYQA | not found |
| design_611_394c5ea9-a0d3-47c4-9d48-89ba6a28fdd0_1679_dldesign_0_cycle1_af2pred (protein) GEELEKAKEEAEKLTDLAKALAAQGTPLGKAAANAMSDSAVKIVLDTAKKLGKEEEGKKYADEIKAATAAALAA | not found |
| design_612_bdadb936-3f14-48ad-830f-718e38d81c30_1240_dldesign_0_cycle1_af2pred (protein) GEEEERDERARELVEKGREEAEKYIAAGKVGEAAGVVVEKAAEAHRVAVSPEVKAEINRELAAQIRRIMEAIA | not found |
| design_612_bdadb936-3f14-48ad-830f-718e38d81c30_1181_dldesign_0_cycle1_af2pred (protein) MMEEIKKLTEKGEELLKKGKELAKEGTAEAANKALAYYVEAAEYYEKALRLAKEAGAEEEFIKELEKKLQEAFANANAAAKAAIALTA | not found |
| design_612_bdadb936-3f14-48ad-830f-718e38d81c30_380_dldesign_0_cycle1_af2pred (protein) SQALQTQMLIANARNLAKNAEELLKKGDVEKAEKAVEALEKLAKIAGEASPEAGKEAGKLAEEARKKVEEFKK | not found |
| design_611_394c5ea9-a0d3-47c4-9d48-89ba6a28fdd0_2003_dldesign_0_cycle1_af2pred (protein) GELKEQTAQLLETAIQAAKLSAKQAQAAIKAATIAGSQSPETKEISEEYGKKAIEAAKKSAEEAQKVIKEWLKLVKE | not found |
| design_612_bdadb936-3f14-48ad-830f-718e38d81c30_35_dldesign_0_cycle1_af2pred (protein) SEAEKEAAKAEVRALGAQALDVALRAAARQGAPVAELAAVVQQISQLVDQGIALVEKGDLEAGLALAQQALQLAQQFAA | not found |
